According to PubChem BioAssay (NCATS):
Inconclusive results are not listed. The source made the active and inactive calls. Calls follow the shape of the dose curve; as a rule, active = well fitted curve in the direction sought with a large enough effect; inconclusive = small, poorly fitted or top-dose-only effect, or another doubt; inactive = no such curve, though single readings can be large; an effect the other way counts as inactive or inconclusive.

Columns and labels:
CRL-7250 = normal cell line; assay: Cytotoxic Profiling of Annotated Libraries Using Quantitative High-Throughput Screening (AID 1296008); conditions: Five cell lines viability, CellTiter-Glo ATP luminescence, 48-72 h; max response: hits give low values; also: nearly all actives have a fitted effect of over 60% in size; also: potency is read from the fitted curve at half-maximal effect; as to max response: % is scaled to controls: 0 for no effect and ±100 for the full control effect
How it was run: (§1)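 Compounds were pin-transferred onto cells and incubated 48 or 72 hr at 37 degree Celsius, 95% humidity. CellTiter-Glo was added, plates sat 10 min at room temperature, then ATP-coupled luminescence was imaged as the viability read-out.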

HaCat = assay: as above; conditions: Five cell lines viability, CellTiter-Glo ATP luminescence, 48-72 h; max response: hits give low values
How it was run: as §1

KB-3-1 = assay: as above; conditions: Five cell lines viability, CellTiter-Glo ATP luminescence, 48-72 h; max response: hits give low values
How it was run: as §1

NIH3T3 [1] = assay: as above; conditions: Five cell lines viability, CellTiter-Glo ATP luminescence, 48-72 h; max response: hits give low values
How it was run: as §1

C33A = assay: Primary qHTS to identify gynecologic anti-cancer compounds using libraries of approved drugs and bioactive compounds (AID 1345084); conditions: Gynecologic cancer cell panel viability, ATPlite luminescence, 48 h; series mostly up to 57.5 µM; also: nearly all actives have a fitted effect of over 55% in size; also: potency is read from the fitted curve at half-maximal effect; as to activity change, negative = cytotoxicity: % is scaled to controls: 0 for no effect and ±100 for the full control effect
How it was run: (§2)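 48 h compound exposure at 37 C, 5% CO2; five-point qHTS. ATPlite luminescence readout of cell ATP.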

CAOV3 = assay: as above; conditions: Gynecologic cancer cell panel viability, ATPlite luminescence, 48 h; series mostly up to 57.5 µM
How it was run: as §2

CASKI = assay: as above; conditions: Gynecologic cancer cell panel viability, ATPlite luminescence, 48 h; series mostly up to 57.5 µM
How it was run: as §2

Es-2 = assay: as above; conditions: Gynecologic cancer cell panel viability, ATPlite luminescence, 48 h; series mostly up to 57.5 µM
How it was run: as §2

HeLa = assay: as above; conditions: Gynecologic cancer cell panel viability, ATPlite luminescence, 48 h; series mostly up to 57.5 µM
How it was run: as §2

Hek293T = assay: as above; conditions: Gynecologic cancer cell panel viability, ATPlite luminescence, 48 h, control line for the selectivity index; series mostly up to 57.5 µM
How it was run: as §2

JEG-3 = assay: as above; conditions: Gynecologic cancer cell panel viability, ATPlite luminescence, 48 h; series mostly up to 57.5 µM
How it was run: as §2

OV90 = assay: as above; conditions: Gynecologic cancer cell panel viability, ATPlite luminescence, 48 h; series mostly up to 57.5 µM
How it was run: as §2

NIH3T3 [2] = assay: qHTS assay to identify novel small-molecules to repurpose for Merkel cell carcinoma treatment (AID 1296009); conditions: MCC and control cell lines, CellTiter-Glo viability, 72 h; series mostly up to 44.8 µM; also: nearly all actives have a fitted effect of over 60% in size
How it was run: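 Cells exposed to NPC (8-point) and MIPE (11-point) compound dilutions for 72 hr at 37 degree celsius; viability read by CellTiter-Glo luminescence, normalized to no-cell and DMSO in-plate controls.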

COc1cc(/C=N\NC(=O)c2ccc3c(c2)OCO3)ccc1OCc1ccccc1
inactive: max response (CRL-7250) 3.71% | max response (HaCat) -3.21% | max response (KB-3-1) -9.36% | max response (NIH3T3 [1]) 0.687% | Potency (C33A) | Potency (CAOV3) | Potency (CASKI) | Potency (Es-2) | Potency (HeLa) | Potency (Hek293T) | Potency (JEG-3)

C[C@@H]1O[C@@H](O[C@H]2[C@H](O[C@H]3CC[C@@]4(C)C(CC[C@]5(C)C4C=C[C@]46OC[C@@]7(CCC(C)(C)C[C@H]74)[C@@H](O[C@@H]4O[C@@H](C)[C@H](O)[C@@H](O)[C@H]4O)C[C@]65C)[C@]3(C)CO)O[C@H](CO)[C@@H](O)[C@@H]2O[C@@H]2O[C@H](CO)[C@@H](O)[C@H](O)[C@H]2O)[C@H](O)[C@H](O)[C@H]1O (some centres undefined)
inactive: max response (CRL-7250) -7.16% | max response (HaCat) -9.32% | max response (KB-3-1) -1.23% | max response (NIH3T3 [1]) -25.1% | activity change, negative = cytotoxicity (C33A) -27.7% [at 11.6 µM] | activity change, negative = cytotoxicity (CAOV3) 9.8% [at 11.6 µM] | activity change, negative = cytotoxicity (CASKI) -9.63% [at 11.6 µM] | activity change, negative = cytotoxicity (Es-2) -13.3% [at 11.6 µM] | activity change, negative = cytotoxicity (HeLa) 21.7% [at 11.6 µM] | activity change, negative = cytotoxicity (Hek293T) -8.24% [at 11.6 µM] | activity change, negative = cytotoxicity (JEG-3) -15.7% [at 11.6 µM]

C=CC(C)(O)CC/C=C(\C)C(=O)OC1C(O)C(CO)OC(OC(=O)C23CCC(C)(C)CC2C2=CCC4C5(C)CCC(OC6OC(COC7OCC(OC(C)=O)C(O)C7OC7OC(COC(C)=O)C(O)C(O)C7OC(C)=O)C(O)C(O)C6OC6OCC(O)C(O)C6O)C(C)(C)C5CCC4(C)C2(C)C(O)C3O)C1OC1OCC(OC2OCC(O)C(OC3OCC(O)C(O)C3O)C2O)C(O)C1O (centres undefined)
inactive: max response (HaCat) -18.3% | max response (KB-3-1) -19.5% | max response (NIH3T3 [1]) -5.37% | activity change, negative = cytotoxicity (C33A) -0.479% [at 6.55 µM] | activity change, negative = cytotoxicity (CAOV3) -0.149% [at 6.55 µM] | activity change, negative = cytotoxicity (CASKI) -8.72% [at 6.55 µM] | activity change, negative = cytotoxicity (Es-2) -2.99% [at 6.55 µM] | activity change, negative = cytotoxicity (HeLa) -14% [at 6.55 µM] | activity change, negative = cytotoxicity (Hek293T) -1.14% [at 6.55 µM] | activity change, negative = cytotoxicity (JEG-3) -2.85% [at 6.55 µM]
active: Potency (CRL-7250) 891 nM

C/C=C/C=C/C=C/C(=O)O[C@@H]1C=C(CO)C(O)(C(=O)OC)[C@@]2(C)CCCC(C)(C)C12 (some centres undefined)
inactive: max response (CRL-7250) -4.29% | max response (HaCat) 2.7% | max response (KB-3-1) -3.74% | max response (NIH3T3 [1]) 4.09% | Potency (C33A) | Potency (CAOV3) | Potency (CASKI) | Potency (Es-2) | Potency (HeLa) | Potency (Hek293T) | Potency (JEG-3) | Potency (OV90)

C[C@@H]1CC[C@@]23CC[C@]4(C)[C@@](C=CC5[C@@]6(C)CC[C@H](O)C(C)(C)C6CC[C@]54C)(OC2=O)C3[C@H]1C (some centres undefined)
inactive: outcome (CRL-7250) | max response (HaCat) -10.7% | max response (KB-3-1) 7.23% | max response (NIH3T3 [1]) 0.572% | Potency (C33A) | Potency (CAOV3) | Potency (CASKI) | Potency (Es-2) | Potency (HeLa) | Potency (Hek293T) | Potency (JEG-3) | Potency (OV90)

CCC(C)/C=C(C)/C=C/C1=CC2=CC(=O)C3(C)OC(C)(O)C(C(=O)OC)C3C2=CO1 (centres undefined)
inactive: max response (CRL-7250) 2.86% | max response (HaCat) 4.73% | max response (KB-3-1) 0.0483% | max response (NIH3T3 [1]) -9.14% | Potency (C33A) | Potency (CAOV3) | Potency (CASKI) | Potency (Es-2) | Potency (HeLa) | Potency (Hek293T) | Potency (JEG-3) | Potency (OV90)

CCC(C)C(=O)OC12C(OC(C)=O)C(C)C3(O)C(C=C(CO)CC4(O)C(=O)C(C)=CC43)C1C2(C)C (centres undefined)
inactive: max response (CRL-7250) -7.79% | max response (HaCat) -11.4% | outcome (KB-3-1) | outcome (NIH3T3 [1]) | Potency (NIH3T3 [2]) | Potency (CAOV3) | Potency (CASKI) | Potency (HeLa) | Potency (Hek293T) | Potency (JEG-3)
active: Potency (Es-2) 316 nM

CC(=O)[C@H]1CC[C@H]2[C@@H]3CC=C4C[C@@H](OS(=O)(=O)O)CC[C@]4(C)[C@H]3CC[C@]12C
inactive: outcome (CRL-7250) | max response (HaCat) 1.57% | max response (KB-3-1) 2.57% | max response (NIH3T3 [1]) -4.15% | Potency (C33A) | Potency (CAOV3) | Potency (CASKI) | Potency (Es-2) | Potency (HeLa) | Potency (Hek293T) | Potency (JEG-3) | Potency (OV90)

O=C1COc2nccc(-c3ccccc3F)c2CN1Cc1cc(C(F)(F)F)cc(C(F)(F)F)c1
inactive: outcome (CRL-7250) | max response (HaCat) -0.797% | max response (KB-3-1) -2.61% | max response (NIH3T3 [1]) -11.4% | Potency (C33A) | Potency (CAOV3) | Potency (CASKI) | Potency (Es-2) | Potency (HeLa) | Potency (Hek293T) | Potency (JEG-3) | Potency (OV90)
